# The full ranking holds about 33,000 sequences; the median of “e-score” is about -0.037, and the highest 2% start at about 0.34. This excerpt belongs to a sample that is enriched for the highest values.
# Molecular target: T1, GST-Rok (full length) (Bacillus subtilis subsp. subtilis str. …, UniProt O34857 1-191)
# T1 sequence: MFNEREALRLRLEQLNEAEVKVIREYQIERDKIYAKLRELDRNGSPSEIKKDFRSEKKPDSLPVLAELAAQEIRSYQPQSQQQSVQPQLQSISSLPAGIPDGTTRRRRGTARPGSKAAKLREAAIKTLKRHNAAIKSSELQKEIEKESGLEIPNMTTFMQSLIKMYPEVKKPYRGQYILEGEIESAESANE
# Test: protein binding microarray; Rok is a gene silencer of Bacillus subtilis; high values mean tight binding
# Conditions: protein: recombinant; tags: GST (pTH5325, pDEST15-Magic modified); dsDNA, one strand shown
# Procedure, shortened: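 Each has a 25-mer constant primer and a 35-mer variable part from a de Bruijn sequence of order 10, covering every non-palindromic 8-mer at least 32 times (palindromic 16). Preference for each 8-mer is given as a rank-based, unitless enrichment score (E-score). Its range runs from 0.5 (most favored) to −0.5 (most disfavored).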
row,Sequence,binding signal [E-score]
1,CATATCGA,0.0224
2,AAGTCCGC,-0.0838
3,TTACTAAA,0.32
4,ATATCCGG,0.237
5,CAGTTACA,0.24
6,GTAATATA,0.391
7,GATTATAA,0.208
8,CAGACGAA,-0.0357
9,AGCGGCTC,-0.196
10,ATAATCTA,0.352
11,CGTACTTA,0.264
12,AACATTAA,0.133
13,CCTATCTC,0.168
14,TAGCTACA,0.37
15,AGTAATTC,0.29
16,ACGTATAC,0.232
17,ATAAATAC,0.276
18,AGTGATAG,0.377
19,ACCTAAAA,0.306
20,GATAGTAA,0.406
21,CTACTAGA,0.32
22,ATTGTATA,0.32
23,ACTGGACG,0.057

row,Sequence,binding signal [E-score]
1,GGTCGCAA,0.0661
2,CGGCTATC,-0.0522
3,GCAGGGAA,-0.158
4,CGGTAAAA,0.278
5,ATTAGTTG,0.334
6,AATAATAC,0.332
7,CTACATTA,0.355
8,CCGCGTCG,0.0351
9,AGACTGAA,0.0238
10,ACTTGTAA,0.168
11,AAACCAAA,-0.0651
12,ATATACTA,0.409
13,CTGTACAA,0.0838
14,ACTCTCCA,-0.0297
15,TGTCCAAA,0.0695
16,AACCTAAA,0.102
17,GAAGACTC,-0.114
18,CTATGATA,0.172
19,ATAGTTGA,0.228
20,AACTACAA,0.34
21,AAATGCTC,-0.142
22,AGGTAGTA,0.364
23,GATTTTAC,0.18

row,Sequence,binding signal [E-score]
1,GTATACTA,0.378
2,GCTTTTTA,0.157
3,ATATATAA,0.435
4,AGCACTGC,-0.181
5,ACGGTACG,-0.0886
6,TGGCCGAA,-0.123
7,AACGTTAG,0.344
8,ATGTAAAA,0.295
9,ATATGTAA,0.286
10,CCTATCAC,0.0828
11,ACCGCACT,0.0535
12,ATCAGCAA,-0.0224
13,TTAGAAAA,0.185
14,GTCGCTTA,-0.0639
15,AACATCAA,0.0614
16,ATTCTACC,0.442
17,TTAGATAA,0.251
18,ATAATTAT,0.268
19,TACCGGTA,0.37
20,CTATCCTA,0.0781
21,ATTAGCAA,0.0548
22,CACTAATG,0.154
23,CTCTAGCA,-0.115

row,Sequence,binding signal [E-score]
1,AAATAGCT,0.379
2,AAGTGACG,0.0469
3,TGTAGGAA,0.0806
4,ATACATGA,0.294
5,TAAATCGA,0.0795
6,ACTTTTAT,0.355
7,ACATGTTG,-0.0393
8,TATCAATA,0.343
9,CTTTACGC,0.177
10,CATTTTAA,0.0564
11,CCGATCCG,-0.19
12,AAGCCGAA,0.00167
13,CTTAACTA,0.313
14,GATGTAGC,0.0838
15,GAATTCTC,-0.0203
16,GTGACAAC,-0.0442
17,CTATCTTC,0.11
18,GGCTCTAA,0.0778
19,CGCCGACG,-0.0281
20,GTTATTGA,0.0636
21,AATAATGT,0.222
22,AAAATATA,0.417
23,TAAGAGCA,-0.127

row,Sequence,binding signal [E-score]
1,CCCAGTAG,0.151
2,CAGATATA,0.165
3,GATACATC,0.186
4,ACATATGT,0.401
5,CGAGTTAG,0.0866
6,CGCGACAG,0.0354
7,ACTAGAAT,0.356
8,GAGAACAA,-0.119
9,ACAGTTAC,0.278
10,CGCGATGC,-0.0559
11,ACGAACCA,0.000876
12,GGTAATTA,0.375
13,ACTATAGC,0.164
14,AAGTATAG,0.127
15,AATTTCTA,0.344
16,CTCATAAG,-0.129
17,CTAAGGGA,-0.154
18,ACTAGTAA,0.382
19,AATACTTC,0.235
20,CGGTGAAC,0.00962
